Measured values taken from the supplement of paper PMC3334620.
The full ranking holds about 33,000 sequences; the median of “E-score (-0.5 to 0.5)” is about -0.016, and the highest 2% start at about 0.32. The full list was thinned out, with the highest values kept by preference.

The sequences below were run against T1, Stp1 (UniProt B3LFK1) (assay: PBM E-score (8-mer binding enrichment) (E-score (-0.5 to 0.5)); higher = stronger / more preferred TF binding). Conditions: protein concentration: 200 nM; construct: GST-full length.
T1 sequence: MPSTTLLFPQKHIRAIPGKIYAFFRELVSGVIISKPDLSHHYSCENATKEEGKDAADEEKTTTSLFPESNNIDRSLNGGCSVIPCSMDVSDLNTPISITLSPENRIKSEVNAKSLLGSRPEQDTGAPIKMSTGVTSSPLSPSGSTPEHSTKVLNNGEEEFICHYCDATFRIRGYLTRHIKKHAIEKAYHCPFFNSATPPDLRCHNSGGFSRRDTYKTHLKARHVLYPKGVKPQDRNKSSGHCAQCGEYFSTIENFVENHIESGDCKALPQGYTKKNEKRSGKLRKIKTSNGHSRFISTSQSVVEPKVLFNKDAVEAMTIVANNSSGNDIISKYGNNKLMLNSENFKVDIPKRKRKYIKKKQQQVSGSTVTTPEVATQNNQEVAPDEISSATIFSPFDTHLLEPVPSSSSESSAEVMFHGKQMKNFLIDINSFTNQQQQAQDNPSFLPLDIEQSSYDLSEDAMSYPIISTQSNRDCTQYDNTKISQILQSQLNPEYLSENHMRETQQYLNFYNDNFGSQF
Method: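 Universal 'all 10-mer' protein binding microarrays (Agilent AMADID 015681) probed with GST-tagged S. cerevisiae TFs (full-length or DBD) made by in vitro transcription/translation (PURExpress), about 100-200 nM. Bound TF was detected with fluorescent anti-GST. Each ungapped 8-mer (which stands for itself and its reverse complement) is scored by the PBM enrichment score (E-score), a modified Wilcoxon-Mann-Whitney statistic from -0.5 to +0.5, computed with the Universal PBM Analysis Suite. Scale: above 0.35 generally sequence-specific binding.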
With ACACGGCT the “PBM E-score” value was 0.458. In the case of CCCGGGCC, the “PBM E-score” value is reported as -0.151. With AAATTCCG the “PBM E-score” value was 0.126. For CCCGTAGC, the “PBM E-score” value was -0.24. In the case of CGGACGGA, the “PBM E-score” value is reported as -0.0178. In the case of ACGCCGGG, the “PBM E-score” value is reported as -0.0857. CCCGTTCC was tested, and the “PBM E-score” value was -0.00751. In the case of ATTGTGCA, the “PBM E-score” value is reported as 0.162. In the case of CAGTCTGG, the “PBM E-score” value is reported as -0.218. For ATACTCAG, the “PBM E-score” value was 0.06. In the case of CCGCCTAC, the “PBM E-score” value is reported as -0.0313. For CGTGCCTC, the “PBM E-score” value was 0.398. With GCGCCGAC the “PBM E-score” value was 0.309. In the case of AAGCGGCA, the “PBM E-score” value is reported as 0.455. With AGAGAGAA the “PBM E-score” value was -0.198. With CGGCGCGC the “PBM E-score” value was 0.475. ATGGAAAC was tested, and the “PBM E-score” value was -0.0997. AAAATGCA was tested, and the “PBM E-score” value was -0.0731. With ATCTGCAA the “PBM E-score” value was -0.145. With ACTTAGGC the “PBM E-score” value was -0.0486. For ACGCACGC, the “PBM E-score” value was 0.265. For CCGGCGTA, the “PBM E-score” value was 0.0906. In the case of GATTAGGC, the “PBM E-score” value is reported as 0.02. With CCTCCATA the “PBM E-score” value was 0.0205. AGCCGCGG was tested, and the “PBM E-score” value was 0.376. AATTTGGG was tested, and the “PBM E-score” value was -0.0818. GGGGCACA was tested, and the “PBM E-score” value was 0.0124. GAAGGTAC was tested, and the “PBM E-score” value was -0.11. For AGTATAAA, the “PBM E-score” value was 0.297. ACAGGGCG was tested, and the “PBM E-score” value was 0.351. CATGCCGG was tested, and the “PBM E-score” value was 0.186. ACACCGAA was tested, and the “PBM E-score” value was 0.0644. For AGTTGAGA, the “PBM E-score” value was -0.0601. For ATCGGCAG, the “PBM E-score” value was -0.00845. In the case of TAGGCACA, the “PBM E-score” value is reported as 0.132. In the case of GGAGATAC, the “PBM E-score” value is reported as -0.0561. With ACCGGCGC the “PBM E-score” value was 0.3. In the case of ATCGCCTC, the “PBM E-score” value is reported as 0.356. With ACAGCCGA the “PBM E-score” value was -0.0659. In the case of GTGAGGCA, the “PBM E-score” value is reported as 0.367. ATCAACCG was tested, and the “PBM E-score” value was -0.0921. CGCGATTC was tested, and the “PBM E-score” value was 0.118. With AACGCGGG the “PBM E-score” value was 0.184. In the case of CGGCGAAA, the “PBM E-score” value is reported as 0.354. AAAGCCAC was tested, and the “PBM E-score” value was 0.123. For TGGCAAAA, the “PBM E-score” value was 0.292. ACCCGCAC was tested, and the “PBM E-score” value was 0.129. For AAGGCACC, the “PBM E-score” value was 0.402. For ACGCCGTC, the “PBM E-score” value was 0.41. With CCTACGCC the “PBM E-score” value was -0.0289. With GCGGCAGA the “PBM E-score” value was 0.261. With ACCGCCCC the “PBM E-score” value was -0.144. For AGCACCAC, the “PBM E-score” value was -0.134. CGCGCGCG was tested, and the “PBM E-score” value was 0.405. For ATGGCGCC, the “PBM E-score” value was 0.34. With AACAGCGT the “PBM E-score” value was 0.0405. For GTGCCCAC, the “PBM E-score” value was -0.00488. In the case of AGGCCAAT, the “PBM E-score” value is reported as -0.152. With ACCAACGG the “PBM E-score” value was 0.173. With ACCTTTCG the “PBM E-score” value was -0.121. CTTCTAGC was tested, and the “PBM E-score” value was -0.0527. In the case of CTAAGAGC, the “PBM E-score” value is reported as -0.0921. In the case of CCGTGCAA, the “PBM E-score” value is reported as 0.325. With ATCTCTTG the “PBM E-score” value was -0.137. ATTGCTAA was tested, and the “PBM E-score” value was 0.0687. In the case of ATTCCGTA, the “PBM E-score” value is reported as 0.106. In the case of TGCGGCCA, the “PBM E-score” value is reported as 0.233. With CTCCGCGC the “PBM E-score” value was 0.227. CACGCGGA was tested, and the “PBM E-score” value was 0.294. CTAGGTTA was tested, and the “PBM E-score” value was 0.00212. In the case of CGCATTAA, the “PBM E-score” value is reported as 0.144. In the case of ACGCGTGC, the “PBM E-score” value is reported as 0.191. With GTTCAAAC the “PBM E-score” value was 0.323. GACGCGAC was tested, and the “PBM E-score” value was -0.0598. CGGCAGCA was tested, and the “PBM E-score” value was 0.333. CATGATTA was tested, and the “PBM E-score” value was 0.171. With AAGGCAGG the “PBM E-score” value was -0.236. In the case of TGGTTACA, the “PBM E-score” value is reported as -0.0623. With CGGCCTTA the “PBM E-score” value was 0.293. In the case of GCTTTGTA, the “PBM E-score” value is reported as 0.135. With GACACGGA the “PBM E-score” value was 0.315. CAGCATCA was tested, and the “PBM E-score” value was 0.0143. For TGTGCCAA, the “PBM E-score” value was 0.117. With AGGCGATC the “PBM E-score” value was 0.128. AGACAACG was tested, and the “PBM E-score” value was 0.0214. In the case of CGCGCGTC, the “PBM E-score” value is reported as 0.16. CCGCGCCG was tested, and the “PBM E-score” value was 0.462. With GATACGAC the “PBM E-score” value was 0.0153.
